Assay results from PubChem BioAssay (NCATS).
Records with an inconclusive call do not appear. Where a call stands in place of a potency, no number is given. Values without a mark were called inactive. The source made the active and inactive calls. Unless noted, calls follow the shape of the dose curve; as a rule, active = well fitted curve in the direction sought with a large enough effect; inconclusive = small, poorly fitted or top-dose-only effect, or another doubt; inactive = no such curve, though single readings can be large; an effect the other way counts as inactive or inconclusive.

Legend:
[1] = qHTS for Inhibitors of Plasmodium falciparum (HB3) proliferation (AID 504318); also: nearly all actives have a fitted effect of over 60% in size; also: potency is read from the fitted curve at half-maximal effect
How it was run: (§1)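 Erythrocytes infected with P. falciparum line (0.3% parasitemia, 2.5% hematocrit final) incubated with compounds 72 h at 37 °C, 5% CO2; SYBR Green lysis buffer added, fluorescence read next day. Normalized to 0.29 uM artemisinin and DMSO.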

[2] = target: Atrial natriuretic peptide receptor 1 (Homo sapiens) (UniProt P16066); test: Natriuretic polypeptide receptor (hNpr1) antagonism - Pilot CMLD screen (AID 1347052; calls by dose curve;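 also: HEK293 cells with hNpr1 stimulated by hNppA peptide at 0.1 nM; cGMP level read as GloSensor luciferase luminescence after agonist stimulation; series mostly up to about 9.2 µM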)
[3] = qHTS for Inhibitors of Plasmodium falciparum (CP250) proliferation (AID 504320); also: potency is read from the fitted curve at half-maximal effect
How it was run: as §1

Chain of Atrial natriuretic peptide receptor 1 (Homo sapiens) (P16066 whole entry, looked up): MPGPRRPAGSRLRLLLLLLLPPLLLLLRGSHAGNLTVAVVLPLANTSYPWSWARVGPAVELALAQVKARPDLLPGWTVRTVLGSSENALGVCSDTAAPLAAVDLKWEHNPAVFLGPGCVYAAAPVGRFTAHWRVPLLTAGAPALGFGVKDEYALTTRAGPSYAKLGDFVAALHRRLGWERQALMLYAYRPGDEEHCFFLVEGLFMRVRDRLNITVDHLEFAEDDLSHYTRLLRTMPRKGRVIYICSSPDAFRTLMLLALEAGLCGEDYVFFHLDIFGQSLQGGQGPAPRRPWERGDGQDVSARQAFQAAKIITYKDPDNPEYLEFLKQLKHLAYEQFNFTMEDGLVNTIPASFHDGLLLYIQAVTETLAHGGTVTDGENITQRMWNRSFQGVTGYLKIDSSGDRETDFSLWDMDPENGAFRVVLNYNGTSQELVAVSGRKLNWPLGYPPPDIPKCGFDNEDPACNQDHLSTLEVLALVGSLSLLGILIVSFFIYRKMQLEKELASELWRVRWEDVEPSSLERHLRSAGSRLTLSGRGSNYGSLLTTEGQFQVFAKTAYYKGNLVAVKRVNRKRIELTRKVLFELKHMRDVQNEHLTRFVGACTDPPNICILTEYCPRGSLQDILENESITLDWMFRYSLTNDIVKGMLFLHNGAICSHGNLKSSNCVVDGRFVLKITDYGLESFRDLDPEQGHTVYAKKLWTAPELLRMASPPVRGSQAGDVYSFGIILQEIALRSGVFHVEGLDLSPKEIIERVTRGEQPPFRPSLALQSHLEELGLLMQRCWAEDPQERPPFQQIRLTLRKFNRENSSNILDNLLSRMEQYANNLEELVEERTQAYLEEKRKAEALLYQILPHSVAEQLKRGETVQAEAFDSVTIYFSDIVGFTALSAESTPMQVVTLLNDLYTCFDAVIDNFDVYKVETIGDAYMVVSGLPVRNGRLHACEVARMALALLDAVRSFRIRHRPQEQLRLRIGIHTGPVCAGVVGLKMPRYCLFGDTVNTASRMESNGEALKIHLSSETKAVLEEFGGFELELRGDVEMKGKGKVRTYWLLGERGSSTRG

SMILES | Potency [1] | Potency [2] | Potency [3]
COC(=O)C1=C(C(=O)OC)[C@@H]2N(Cc3ccccc3)c3ccccc3[C@@]23CCC(=O)N(CC2CC2)C3=N1 | 3.29 µM (active) | inactive | –
C=CCN=C1NC(c2cccc(C(F)(F)F)c2)C(C(=O)OC)=C(C)N1CC (configuration not stated) | inactive | inactive | inactive
CCN1C(=S)NC(c2cccs2)C(C(=O)OC)=C1C (configuration not stated) | inactive | inactive | inactive
COC(=O)C1=C(C)N(Cc2ccccc2)C(=O)NC1CCc1ccccc1 (configuration not stated) | inactive | inactive | inactive
COC(=O)C1=C(C)N(Cc2ccccc2)C(=NCCc2c[nH]c3ccccc23)NC1c1cccc(F)c1 (configuration not stated) | inactive | inactive | inactive
COC(=O)[C@H]1[C@@H](c2ccccc2)NC(=O)O[C@@H]1C | inactive | inactive | –
CCCC[C@]12Cc3cc(C#N)ccc3[C@H](O1)c1c(cc(-c3ccccc3)oc1=O)O2 | – | inactive | inactive
CCOC(=O)CN1C(=O)[C@@]2(CC(C)=CC[C@@H](COc3ccccc3)O2)c2ccccc21 | – | inactive | inactive
COc1ccc(O[C@H]2C=C[C@@H](c3ccccc3)O[C@H]2COC(=O)CCC(C)=NOCC[C@@H]2C=C[C@H](OC(C)=O)[C@@H](COC(C)=O)O2)cc1 | inactive | inactive | inactive
CC1=C[C@H]2c3ccccc3C[C@H]2CO[C@]12C(=O)N(Cc1ccc(Br)cc1)c1ccccc12 | – | inactive | inactive
N#Cc1ccc2c(c1)C[C@]1(CCCCN3C(=O)c4ccccc4C3=O)OC3=C(C(=O)OC4(CCCCC4)C3)[C@H]2O1 | – | inactive | inactive
C[C@@H]1CC[C@H]2C(=O)N(CC3CCCCC3)C[C@H](O)CN2[C@@H]1c1ccc(Br)cc1 | – | inactive | inactive
COC1=C[C@H](C(=O)NC2CCN(Cc3ccccc3)CC2)[C@H](C)[C@@H](c2ccccc2)CC1=O | – | inactive | inactive
CC(C)=CCCC(C)=CCON=C1C[C@@H](O)[C@@H](O)[C@@H]2[C@H]3C(=O)N(Cc4ccccc4)C(=O)[C@@H]3CC[C@@H]12 | – | inactive | inactive
COc1cccc([C@@H]2Oc3ccc(OC)cc3C(=O)[C@@H]2O)c1 | – | inactive | inactive
COC(=O)C1=C(C)N(Cc2ccccc2)C(=NCC(C)C)NC1c1ccc(Br)cc1 (configuration not stated) | – | inactive | inactive
COc1cc2c(cc1OC)[C@@H]1O[C@](CCCCN3C(=O)c4ccccc4C3=O)(C2)Oc2c1c(=O)oc1ccc(F)cc21 | – | inactive | inactive
C=CCN1c2ccccc2[C@]23CCC(=O)N(Cc4cc(OC)c(OC)c(OC)c4)C2=NC(C(=O)OC)=C(C(=O)OC)[C@H]13 | – | inactive | inactive
COC(=O)CC=C1c2ccccc2[C@@H](O)[C@@H]1C | – | inactive | inactive
COc1cc2c(cc1OC)[C@@H]1O[C@](c3ccsc3)(C2)OC2=C1C(=O)CC(C)(C)C2 | – | inactive | inactive
COc1cc2c(cc1OC)[C@@H]1O[C@](c3ccsc3)(C2)Oc2c1c(=O)oc1ccc(F)cc21 | – | inactive | inactive
CCCNC(=O)OC[C@H]1O[C@H](CCON=Cc2ccc(C(=O)N3[C@H](C(=O)OC)CC[C@H](C)[C@@H]3c3ccc(C)cc3)cc2)C=C[C@H]1Oc1ccc(OC)cc1 | – | inactive | inactive
C[C@H]1C[C@@H](C)O[C@@]2(C1)C(=O)N(Cc1ccccc1C(F)(F)F)c1ccccc12 | – | inactive | inactive

SMILES | Potency [1] | Potency [2] | Potency [3]
COc1ccc2c(c1)O[C@@H](c1cccc(C(F)(F)F)c1)[C@H](OC(=O)Nc1cc(OC)c(OC)c(OC)c1)C2=O | – | inactive | inactive
CCC(C)CN1C(=O)NC(CCc2ccccc2)C(C(C)=O)=C1C (configuration not stated) | – | inactive | inactive
O=C1N(Cc2ccccc2C(F)(F)F)c2ccccc2[C@@]12O[C@H](COc1ccccc1)CC1=C2CCC1 | – | inactive | inactive
COc1ccc([C@]23Cc4cc(OC)c(OC)cc4[C@H](O2)c2c(cc(C)n(Cc4ccccc4)c2=O)O3)cc1 | – | inactive | inactive
COc1cc2c(c(OC)c1OC)CC(c1ccccc1)=C(c1ccccc1)CC2NC(=O)C(F)(F)F (configuration not stated) | – | inactive | inactive
COC(=O)N1C2CC(=O)O[C@H]3c4cc5c(cc4[C@]1(C)[C@@]3(Br)c1ccccc12)OCO5 | – | inactive | 1.51 µM (active)
CC1=CC[C@@H](COc2ccccc2)O[C@@]2(C1)C(=O)N(Cc1ccc(Br)cc1)c1ccccc12 | – | inactive | inactive
O=C(N[C@H](c1ccccc1)C1CCCC=C1c1ccccc1)C(F)(F)F (some centres not stated) | – | inactive | inactive
C[C@H]1CC[C@H]2C(=O)N(Cc3cccc([N+](=O)[O-])c3)C[C@H](O)CN2[C@H]1c1cccc(Br)c1 | – | inactive | inactive
COC(=O)CC=C[C@@H](C)[C@H](NC(=O)OCC(Cl)(Cl)Cl)c1ccc(-c2ccccc2)cc1 | – | inactive | inactive
C[C@@H]1C(c2ccccc2)=CC(=O)c2nc3ccccc3cc2[C@@H]1C(=O)N1CCCC1 | – | inactive | inactive
CC1=C[C@@H](COCc2ccccc2)O[C@@]2(C1)C(=O)N(Cc1ccccc1C(F)(F)F)c1ccccc12 | – | inactive | inactive
COc1ccc([C@]23Cc4ccccc4[C@H](O2)C2=C(CC(C)(C)CC2=O)O3)cc1 | – | inactive | inactive
COc1cccc([C@H]2NC(=O)C[C@@H]3C[C@@H](C)[C@@H](c4cccc(OC)c4)N3C(=O)C=CC[C@@H]2C)c1 | – | inactive | inactive
C[C@@H]1C=CCC(=O)N[C@@H](c2cccc(Br)c2)[C@H](C)C=CCC(=O)N[C@@H]1c1cccc(Br)c1 | – | inactive | inactive
C[C@H]1Cc2c(COc3ccccc3)nc3c(c2CO1)CN(C(=O)c1cc(I)ccc1F)CC3 | – | inactive | inactive
COc1cccc([C@H]2NC(=O)CC=C[C@H](C)[C@@H](c3cccc(OC)c3)NC(=O)CC=C[C@H]2C)c1 | – | inactive | inactive
C[C@]12C[C@@](C)(C=C1C=Cc1ccccc1)C(=O)C[C@H]2c1ccccc1 | – | inactive | inactive
O=C1Nc2ccccc2[C@@]12O[C@H](COc1ccccc1)CC1=C2CCC1 | – | inactive | inactive
C[C@H]1CC[C@H]2C(=O)N(Cc3ccccc3)C[C@@H](O)CN2[C@H]1c1ccc(Br)cc1 | – | inactive | inactive
COC(=O)CCC(=O)N1C2=NC3=C(C(=O)N(Cc4ccc5c(c4)OCO5)C3=O)C3N(C)c4ccccc4[C@]23C[C@H]1CO (some centres not stated) | – | inactive | inactive
CC1(C)O[C@@H](C(O)(c2ccccc2)c2ccccc2)[C@H](C(O)(c2ccccc2)c2ccccc2)O1 | – | inactive | inactive
C=CC[C@@]1(c2ccccc2)Oc2ccccc2-c2nc3ccccc3nc21 | – | inactive | inactive
